Compound activity deposited in PubChem by National Center for Advancing Translational Sciences (NCATS).
This is a sample that favours compounds with a hit; in the whole collection about 1.1% have one here.
AmpC inh detg = qHTS Inhibitors of AmpC Beta-Lactamase (assay with detergent); Potency, µM (highest dose often 114 µM), most hits filed as inhibitors; P00811; AID 485294, 2010; actives 0.041% (n = 370,000); AmpC hydrolysis of nitrocefin, absorbance 480 nm, 0.01% Triton; note: nearly all actives have a fitted effect of over 25% in size
Target sequence (P00811 whole entry, looked up): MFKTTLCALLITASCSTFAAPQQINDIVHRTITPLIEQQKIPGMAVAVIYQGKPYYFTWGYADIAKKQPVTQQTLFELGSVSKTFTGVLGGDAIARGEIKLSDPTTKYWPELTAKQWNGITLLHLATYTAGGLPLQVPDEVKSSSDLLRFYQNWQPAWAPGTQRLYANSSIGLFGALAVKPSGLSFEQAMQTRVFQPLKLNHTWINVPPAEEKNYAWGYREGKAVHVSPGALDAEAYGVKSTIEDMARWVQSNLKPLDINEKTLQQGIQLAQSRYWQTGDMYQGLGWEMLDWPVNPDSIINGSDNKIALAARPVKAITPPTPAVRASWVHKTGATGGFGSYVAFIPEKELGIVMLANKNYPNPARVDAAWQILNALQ
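20 mM phosphate pH 7.0 + 0.01% (detergent screen) or 0.0001% Triton X-100; 5.3 nM AmpC reagent; cpd preinc 15 min RT; nitrocefin (800 uM stock) to start; A480 q20 s × 4 min; Activity was normalised to no-enzyme and no-compound control wells.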
VACV Venus inh = qHTS for Stage-Specific Inhibitors of Vaccinia Orthopoxvirus: Venus Reporter Primary qHTS | Vaccinia virus Venus reporter expression, fluorescence | Potency, µM (top dose mostly 36.5 µM), actives largely listed as inhibitors | actives 0.46% (n = 330,000); calls by dose curve; tested in A549 cells; note: nearly all actives have a fitted effect of over 30% in size
VACV mCherry inh = qHTS for Stage-Specific Inhibitors of Vaccinia Orthopoxvirus: mCherry Reporter Primary qHTS. Vaccinia virus mCherry reporter infection, fluorescence. Potency, µM (series often up to 36.5 µM), hits mostly inhibitors. actives 0.63% (n = 310,000). AID 720579, 2013; calls by dose curve; tested in A549 cells; note: nearly all actives have a fitted effect of over 35% in size
AmpC inh no detg = qHTS Inhibitors of AmpC Beta-Lactamase (assay without detergent); P00811; AmpC nitrocefin hydrolysis, absorbance 480 nm, 0.0001% Triton; Potency, µM (doses to about 57.1 µM), hits mostly inhibitors; actives 0.52% (n = 330,000); AID 485341, 2010; note: nearly all actives have a fitted effect of over 20% in size
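20 mM phosphate pH 7.0 + 0.01% (detergent screen) or 0.0001% Triton X-100; 5.3 nM AmpC reagent; cpd preinc 15 min RT; nitrocefin (800 uM stock) to start; A480 q20 s × 4 min; Activity was normalised to no-enzyme and no-compound control wells.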
Hits are given with their value; – = inactive; ? = inconclusive; · = not tested or not shown; ! = not confirmed by another sample. Unless noted, calls come from the whole dose curve; as a rule, active = well fitted curve in the direction sought with a large enough effect; inconclusive = small, poorly fitted or top-dose-only effect, or another doubt; inactive = no such curve, though single readings can be large; an effect the other way counts as inactive or inconclusive.

SMILES | AmpC inh detg | VACV Venus inh | VACV mCherry inh | AmpC inh no detg
O=S(=O)(Nc1cccc2ncccc12)c1cccs1 | – | ? | 12.6µM | –
O=C1c2cccc3cccc(c23)C(=O)N1CCN1CCN(CC(O)COCc2ccc(Cl)cc2)CC1 (stereo not drawn) | – | ? | 11µM | –
COc1ccccc1-c1c(C)nn2c(C)cc(C)nc12 | ? | – | – | 10µM
COc1cc(=O)n2c(c1C(=O)NCc1ccco1)CCN(Cc1cccc(C(F)(F)F)c1)CC2 | · | – | – | ·
COc1cc(=O)n2c(c1C(=O)NCc1cccc(F)c1)CCN(Cc1cccnc1)CC2 | · | – | – | ·
Cc1ccc(-c2nc(CS(=O)(=O)CC(=O)N3CCN(c4ccccc4)CC3)c(C)o2)cc1 | – | – | ? | ·
CC(C)(C)c1ccc(C(=O)Nc2nnc(Cc3c[nH]c4ccccc34)s2)cc1 | – | – | – | 11µM
COc1ccc(C(=O)c2sc(Nc3ccccc3)nc2N)cc1 | – | ? | – | –
O=C(Nc1cccc(-c2csc(Nc3cccc(C(F)(F)F)c3)n2)c1)c1cc([N+](=O)[O-])cc(C(F)(F)F)c1 | – | – | ? | –
COc1cc(-c2cc(C)c3cccc(OC)c3n2)cc2c1OCCN(C(=O)Cn1nc(C)cc1C)C2 | · | – | – | ·
COc1ccc(CN2C[C@H](Sc3nc4ccccc4[nH]3)C[C@H]2C(=O)N2CCCN(C)CC2)cc1C | · | – | – | ·
CC(=O)n1c2ccccc2c2ccccc21 | ? | – | – | –
CCN(CC)c1ccc(/C=C2\C=Cc3ccccc32)cc1 | · | – | – | ·
COCCN=c1scc(-c2cccs2)n1/N=C/c1ccc(O)c(O)c1O | – | ? | 11.2µM | –
Cc1cccc(Nc2nc(N)c([N+](=O)[O-])c(N3CCCC(C)C3)n2)c1 (stereo not drawn) | – | 10µM | 12.6µM | –
O=C(Nc1cccc(-c2cn3ccccc3n2)c1)c1cccc(Cl)c1 | – | 14µM | ? | –
COC(=O)[C@@H]1CCCN1C(=O)c1c(OC)cc(=O)n2c1CCN(Cc1ccc3c(c1)CCO3)CC2 | · | – | – | ·
COc1cc(OC)c(OC)cc1/C=C/c1nc2ccccc2o1 | · | – | – | ·
O=C(Cc1ccccc1[N+](=O)[O-])OCC(=O)c1c[nH]c2ccccc12 | – | – | – | 10µM
COc1ccccc1C(=O)N(Cc1cc2cccc(C)c2nc1N1CCC(O)CC1)C1CC1 | · | – | – | ·
COCC(=O)Nc1cc(C(=O)N2CCc3c(Cl)cccc3C2)c2c(c1)nc(-c1ccncc1)n2C | · | – | – | ·
COc1ccc2[nH]cc(CCn3ccc(O)c(C/C=C/c4ccccc4)c3=O)c2c1 | – | – | – | 16µM
COc1cccc(/C=N/NC(=O)C(=O)N/N=C/c2cccc(OC)c2O)c1O | ? | – | – | –
Cc1cc(NC(=O)C(C)SCC(=O)Nc2cc(C(F)(F)F)ccc2N2CCCCC2)no1 (stereo not drawn) | – | ? | – | 32µM
C#CCN(Cc1nc(N2CCOCC2)c2ccc(Cl)cc2n1)Cc1ccco1 | · | – | – | ·
SMILES | AmpC inh detg | VACV Venus inh | VACV mCherry inh | AmpC inh no detg
O=C(NCC1Cc2cccc(-c3cnccn3)c2O1)C1COc2ccccc2O1 (stereo not drawn) | · | – | – | ·
CCCOC(=O)c1ccc(NC(=O)Cn2nnc3sc4c(c3c2=O)CCC(C(C)(C)C)C4)cc1 (stereo not drawn) | – | – | – | ·
COc1cccc(/C=N/NC(=O)c2ccccc2)c1OS(=O)(=O)c1ccccc1 | – | – | – | 32µM
O=C(N/N=C/c1ccc(O)cc1O)c1ccc(CN2C(=O)c3cccc4cccc2c34)cc1 | – | ? | 2.51µM | 7.08µM
O=C(Nc1nnc(Cc2c[nH]c3ccccc23)s1)c1ccc(Cl)cc1Cl | ? | – | – | –
COc1ccc(C(=O)NCC2Cc3cccc(-c4ccc(S(C)(=O)=O)cc4)c3O2)c(OC)n1 (stereo not drawn) | · | – | – | ·
COCCNC(=S)N/N=C(\C)c1ccc(Cl)s1 | – | – | 8.9µM | –
Cc1c(C(=O)N2CCCCC2c2cccnc2)sc2ncnc(NCc3cccs3)c12 (stereo not drawn) | · | – | – | ·
CC1CCC(C(C)C)C(OCC(O)CNC(C)c2ccccc2)C1 (stereo not drawn) | – | 10µM | 10µM | –
CSc1ccccc1NC(=O)c1noc2c1CCC2 | 25.1µM | · | · | –
Cc1ccn2c(C(=O)CSc3ccc(Cl)cc3)c(C)nc2c1 | – | – | · | 0.32µM
COc1cc(C2c3sc(=O)[nH]c3SC3C(=O)N(c4ccc(C)cc4)C(=O)C32)ccc1O (stereo not drawn) | – | · | · | –
CSc1nc(N)nc(SCCS(=O)(=O)c2ccc(Cl)cc2)c1C#N | – | 5.6µM | 2.5µM | –
CCN(Cc1ccccc1)c1ccc(/C=N/N=C(N)N)cc1 | – | 11µM | ? | –
CCCS(=O)(=O)NCc1c(C)ncc2c1CCN(C(=O)c1cccc(C(F)(F)F)c1)C2 | · | – | – | ·
CC(C)N(C(=O)[C@H]1C[C@H](CC(=O)NCCC2=CCCCC2)C(=O)N2CCc3c([nH]c4ccc(Cl)cc34)[C@]12C)C(C)C | · | 16µM | ? | –
COc1ccc2c(c1)CCc1cnc(-n3ncc(C(=O)NCCCN4CCOCC4)c3C)nc1-2 | · | – | ? | ·
CN(C)c1ccc(-c2nc(NC3CCNCC3)c3ccccc3n2)cc1 | · | 11µM | 11µM | ·
Nc1ccccc1Nc1cc(-c2ccccc2)[nH]n1 | – | – | – | 1.1µM
N#CC1=C(S)N(c2ccccc2)C(c2ccc(-c3ccc(Cl)c(Cl)c3)o2)NC1=O (stereo not drawn) | – | · | · | 10µM
Cc1cccc(Nc2nc(N)c([N+](=O)[O-])c(N3CCN(C)CC3)n2)c1 | – | ? | ? | –
COc1cc2c(cc1NC(=O)Nc1ccc(C)cc1)oc1ccccc12 | – | – | – | –
Cc1ccc(NC(=S)Nc2cccnc2)c(S(=O)(=O)N2CCCCC2)c1 | – | – | – | 14.1µM
CN(Cc1ccccc1)c1nc2c(c(=O)[nH]c(=O)n2C)n1Cc1ccccc1 | ? | · | · | –
COC(=O)c1ccccc1-c1cc(C)cc2c1OC(CNC(=O)c1occc1C)C2 (stereo not drawn) | · | – | – | ·
SMILES | AmpC inh detg | VACV Venus inh | VACV mCherry inh | AmpC inh no detg
CCn1ncc(Cl)c1C(=O)NC(C)c1ccccc1 (stereo not drawn) | – | – | – | 0.355µM
O=C(NC1CC1)c1sc2ccccc2c1Cl | – | – | – | –
CSc1sc(C(=O)NCC2CC2)cc1S(=O)(=O)C(C)C | – | – | – | –
CCOC(=O)N1CCN(C(=O)CSc2cc(C)nc3c(-c4ccccc4OC)c(C)nn23)CC1 | – | – | – | –
Cc1nc(NCc2cnn(C)c2)sc1-c1ccn(-c2cccc(F)c2)n1 | · | – | – | ·
N/C(COc1ccccc1)=N\NS(=O)(=O)c1ccccc1 | – | · | · | 0.159µM
O=C(Nc1ccc(-c2csc(Nc3ccccc3)n2)cc1)c1cc([N+](=O)[O-])cc(C(F)(F)F)c1 | – | ? | 15.8µM | –
